To fix the notation:
T1: UNK ZnF1-3 (human, UniProt Q9C0B0 31-174)
T1 sequence: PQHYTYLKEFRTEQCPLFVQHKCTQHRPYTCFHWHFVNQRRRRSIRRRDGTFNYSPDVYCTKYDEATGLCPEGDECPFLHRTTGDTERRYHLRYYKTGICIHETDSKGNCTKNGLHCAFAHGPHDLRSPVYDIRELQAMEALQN

B1: 5036412_5036532_457_CDS_ENSMUSG00000022536_ENSMUST00000115844|mouse|control|control (ssRNA)
RNA: GGGAGUUCUACAGUCCGACGAUCGCCUGAAGUCACCCUCUUCUUUCCUUCUCCCAUGUUCUUCUUCACCUUCCCUUCAGACAGGCUAAGCUUGCGUUUCUCAUCACCUGAGUUUGGCCUACUUCUCUCCUCACUGGAAUUACGCAACAGAGGAUUGAGCAUCA
B2: chr5:37680062:37680063:+_ENSMUSG00000029121_ENSMUST00000031004|mus_hu|mus_mus_mus_hu_False|58_98 (ssRNA)
RNA: GGGAGUUCUACAGUCCGACGAUCUUUGGGUGUAGCUGGCACCUCGUACACAGGACCGUCAUACAUGCCCCUGGAAACACUAUGCAAUCCAAAAACCUUAUUCCUGAUUUUGACGCGCUGGUACAGGUGCUCCGGGAACGCCUUCAACAGAGGAUUGAGCAUCA
B3: chr2:27118074:27118075:-_ENSMUSG00000009621_ENSMUST00000056176|mus_hu|FALSE|FALSE (ssRNA)
RNA: GGGAGUUCUACAGUCCGACGAUCAUUCACAGAUAUAUAACGGGAGAUUUGGAUGAAAUAAUUACAAACUUUUUUCCCCUUAAAAAACAAACAAGCCAAACAAAACACAAACAAAACAAAAACCCCAAAACCAAAACACAAGACCAACAGAGGAUUGAGCAUCA
B4: chr6:86474593:86474594:-_ENSMUSG00000051695_ENSMUST00000053015|mus_hu|motif|central (ssRNA)
RNA: GGGAGUUCUACAGUCCGACGAUCACAUUUCUUAUCGACAAACAGAAAUAAAAUUCAUGAGCCAAAAAACCCAAAACAAAACGGAAAACAGGGAAAAGCUUAUAAAACUAAAUAUGGAUCCCAGCAUUAACAGCUGAACAGAGACAACAGAGGAUUGAGCAUCA
B5: 90301638_90312025_2792_CDS_ENSG00000196730_ENST00000408954|human|control|control (ssRNA)
RNA: GGGAGUUCUACAGUCCGACGAUCGACAACAACAUGGAUUGACGUGGGAUCAUUUGCAGCAAAAUAGUCAUAACAGCAGAAAUACACAGGAUUUCCAGAGAACUCCCACACGCUGAAAUCGCCAACUCCAUUCAAAUAAGCGUUCAACAGAGGAUUGAGCAUCA
B6: chr6:86474593:86474594:-_ENSMUSG00000051695_ENSMUST00000053015|mus_hu|FALSE|FALSE (ssRNA)
RNA: B4 RNA with G82U, G83A
B7: chr7:97619395:97619396:-_ENSMUSG00000030614_ENSMUST00000032843|mus_mus|motif|central (ssRNA)
RNA: GGGAGUUCUACAGUCCGACGAUCCAGGGAUGCAUAGGUCUUCAAAGCUUCAUAUUUAACCUUGAAACUGUUUCGGAAAACGGAGUUUGCCAUUAUGCCAGACAAACUACUACUUGUUCCAAAGACCAAAGUUCCAUGUAUAUUCAACAGAGGAUUGAGCAUCA

Changes are numbered by the printed parent chain. The full ranking holds about 24,000 sequences; the median of “enrichment r” is about 0.99, and the highest 2% start at about 3.7. The list comes from a sample in which the highest values are over-represented; it also holds similar and randomly drawn sequences.

The assay has as its target T1, UNK ZnF1-3. Nature of the assay: nsRBNS (natural sequence RNA bind-n-seq); RBNS binding buffer (assumed for nsRBNS): 25 mM Tris pH 7.5, 150 mM KCl, 3 mM MgCl2, 0.01% Triton X-100, 500 ug/ml BSA, 20 U/ml SUPERase-In, 4 C; UNK is unkempt and MSI1 is Musashi-1; names of the RNAs are library labels; protein concentration not given here; high values mean tight binding.
Consider B1, for which the binding signal was 0.512 enrichment R.

For the molecule B2, the binding signal is 0.673 enrichment R.

In turn, B3 returned a binding signal of 3.28 enrichment R.

B4 had a binding signal of 4.53 enrichment R.

In the case of B5, the binding signal was 2.03 enrichment R.

Turning to B6, the binding signal is 5.48 enrichment R.

B7 showed a binding signal of 0.591 enrichment R.

(Values after paper PMC12136788.)
